In the supplement of paper PMC11732987, “Enantioselective OTUD7B fragment discovery through chemoproteomics screening and high-throughput optimisation” (Communications Chemistry, 2025):

Tests used:
Experiment in all cases: log2 ratio of Biotin-Ahx-Ub-VS probe labelling (fragment/DMSO); higher = less target engagement (more negative = stronger competition), active = hit call of the paper (q ≤ 0.05, log2 ratio ≤ -1)
Conditions in all cases: compound concentration: 200 uM; treatment time: 3 h
USP19 = molecular target: T1, USP19 (UniProt O94966)
T1 sequence (whole entry): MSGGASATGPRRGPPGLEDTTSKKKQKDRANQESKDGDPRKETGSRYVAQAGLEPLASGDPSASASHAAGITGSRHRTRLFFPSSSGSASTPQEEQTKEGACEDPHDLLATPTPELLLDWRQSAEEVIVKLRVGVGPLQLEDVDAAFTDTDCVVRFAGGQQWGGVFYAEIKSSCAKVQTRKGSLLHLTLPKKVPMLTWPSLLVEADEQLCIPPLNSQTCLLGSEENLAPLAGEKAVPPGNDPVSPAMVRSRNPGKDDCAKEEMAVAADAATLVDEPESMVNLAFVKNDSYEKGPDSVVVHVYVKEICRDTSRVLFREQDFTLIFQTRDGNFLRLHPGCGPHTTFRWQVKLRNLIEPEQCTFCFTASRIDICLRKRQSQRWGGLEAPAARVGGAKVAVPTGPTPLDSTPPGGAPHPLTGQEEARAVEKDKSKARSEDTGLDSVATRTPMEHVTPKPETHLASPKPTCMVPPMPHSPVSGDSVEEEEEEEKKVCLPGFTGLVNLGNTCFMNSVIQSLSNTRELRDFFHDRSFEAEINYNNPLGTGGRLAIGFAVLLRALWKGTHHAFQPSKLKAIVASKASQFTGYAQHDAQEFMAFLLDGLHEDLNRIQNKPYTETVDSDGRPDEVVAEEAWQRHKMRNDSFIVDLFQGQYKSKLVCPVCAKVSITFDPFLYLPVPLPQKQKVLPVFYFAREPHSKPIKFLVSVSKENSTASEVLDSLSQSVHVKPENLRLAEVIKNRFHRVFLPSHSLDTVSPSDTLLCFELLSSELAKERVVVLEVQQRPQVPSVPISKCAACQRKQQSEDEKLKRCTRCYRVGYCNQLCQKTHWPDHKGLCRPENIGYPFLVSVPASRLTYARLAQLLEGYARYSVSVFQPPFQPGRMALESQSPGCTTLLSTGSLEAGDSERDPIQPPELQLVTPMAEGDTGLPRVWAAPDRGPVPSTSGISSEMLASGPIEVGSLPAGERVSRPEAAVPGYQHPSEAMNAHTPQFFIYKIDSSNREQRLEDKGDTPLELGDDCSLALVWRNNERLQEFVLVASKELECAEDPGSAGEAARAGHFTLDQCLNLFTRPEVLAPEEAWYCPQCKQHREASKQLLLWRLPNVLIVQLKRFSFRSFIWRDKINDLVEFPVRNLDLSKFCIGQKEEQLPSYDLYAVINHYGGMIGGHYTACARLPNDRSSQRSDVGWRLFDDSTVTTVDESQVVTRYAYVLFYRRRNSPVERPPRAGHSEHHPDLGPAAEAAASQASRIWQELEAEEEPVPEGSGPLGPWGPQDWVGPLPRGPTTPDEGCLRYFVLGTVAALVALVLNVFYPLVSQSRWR
Outline: (§1)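 HEK293T lysate (495 µg per sample, in Tris/CHAPS/IGEPAL buffer with protease inhibitors) was exposed in triplicate for 3 h to fragment at 200 µM or to vehicle, then to Biotin-Ahx-Ub-VS at 0.5 µM final for 1 h. Labelled DUBs were enriched on NeutrAvidin, digested with LysC and trypsin, and analysed by diaPASEF LC-MS/MS. Spectronaut label-free quantities were normalised to the global median, and values are average log2 ratios of fragment over vehicle from an unpaired t-test. Only proteins with ≥2 unique peptides were used.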

USP22 = molecular target: T2, USP22 (UniProt Q9UPT9)
T2 sequence (whole entry): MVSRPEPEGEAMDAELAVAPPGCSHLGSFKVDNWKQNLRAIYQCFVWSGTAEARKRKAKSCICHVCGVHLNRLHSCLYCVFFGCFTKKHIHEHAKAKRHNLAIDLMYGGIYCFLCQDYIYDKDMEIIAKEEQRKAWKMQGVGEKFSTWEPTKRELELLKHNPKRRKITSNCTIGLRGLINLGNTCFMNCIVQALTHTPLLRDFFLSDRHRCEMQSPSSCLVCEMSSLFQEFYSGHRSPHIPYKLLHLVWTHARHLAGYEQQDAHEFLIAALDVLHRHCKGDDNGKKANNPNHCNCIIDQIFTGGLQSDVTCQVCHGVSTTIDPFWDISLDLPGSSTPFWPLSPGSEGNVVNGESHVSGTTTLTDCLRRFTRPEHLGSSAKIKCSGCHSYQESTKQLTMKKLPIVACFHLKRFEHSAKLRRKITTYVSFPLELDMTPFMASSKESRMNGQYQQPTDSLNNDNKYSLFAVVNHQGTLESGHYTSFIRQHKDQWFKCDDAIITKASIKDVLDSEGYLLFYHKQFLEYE
Outline: as §1

USP24 = USP24 (UniProt Q9UPU5)
Chain of USP24 (Q9UPU5 whole entry): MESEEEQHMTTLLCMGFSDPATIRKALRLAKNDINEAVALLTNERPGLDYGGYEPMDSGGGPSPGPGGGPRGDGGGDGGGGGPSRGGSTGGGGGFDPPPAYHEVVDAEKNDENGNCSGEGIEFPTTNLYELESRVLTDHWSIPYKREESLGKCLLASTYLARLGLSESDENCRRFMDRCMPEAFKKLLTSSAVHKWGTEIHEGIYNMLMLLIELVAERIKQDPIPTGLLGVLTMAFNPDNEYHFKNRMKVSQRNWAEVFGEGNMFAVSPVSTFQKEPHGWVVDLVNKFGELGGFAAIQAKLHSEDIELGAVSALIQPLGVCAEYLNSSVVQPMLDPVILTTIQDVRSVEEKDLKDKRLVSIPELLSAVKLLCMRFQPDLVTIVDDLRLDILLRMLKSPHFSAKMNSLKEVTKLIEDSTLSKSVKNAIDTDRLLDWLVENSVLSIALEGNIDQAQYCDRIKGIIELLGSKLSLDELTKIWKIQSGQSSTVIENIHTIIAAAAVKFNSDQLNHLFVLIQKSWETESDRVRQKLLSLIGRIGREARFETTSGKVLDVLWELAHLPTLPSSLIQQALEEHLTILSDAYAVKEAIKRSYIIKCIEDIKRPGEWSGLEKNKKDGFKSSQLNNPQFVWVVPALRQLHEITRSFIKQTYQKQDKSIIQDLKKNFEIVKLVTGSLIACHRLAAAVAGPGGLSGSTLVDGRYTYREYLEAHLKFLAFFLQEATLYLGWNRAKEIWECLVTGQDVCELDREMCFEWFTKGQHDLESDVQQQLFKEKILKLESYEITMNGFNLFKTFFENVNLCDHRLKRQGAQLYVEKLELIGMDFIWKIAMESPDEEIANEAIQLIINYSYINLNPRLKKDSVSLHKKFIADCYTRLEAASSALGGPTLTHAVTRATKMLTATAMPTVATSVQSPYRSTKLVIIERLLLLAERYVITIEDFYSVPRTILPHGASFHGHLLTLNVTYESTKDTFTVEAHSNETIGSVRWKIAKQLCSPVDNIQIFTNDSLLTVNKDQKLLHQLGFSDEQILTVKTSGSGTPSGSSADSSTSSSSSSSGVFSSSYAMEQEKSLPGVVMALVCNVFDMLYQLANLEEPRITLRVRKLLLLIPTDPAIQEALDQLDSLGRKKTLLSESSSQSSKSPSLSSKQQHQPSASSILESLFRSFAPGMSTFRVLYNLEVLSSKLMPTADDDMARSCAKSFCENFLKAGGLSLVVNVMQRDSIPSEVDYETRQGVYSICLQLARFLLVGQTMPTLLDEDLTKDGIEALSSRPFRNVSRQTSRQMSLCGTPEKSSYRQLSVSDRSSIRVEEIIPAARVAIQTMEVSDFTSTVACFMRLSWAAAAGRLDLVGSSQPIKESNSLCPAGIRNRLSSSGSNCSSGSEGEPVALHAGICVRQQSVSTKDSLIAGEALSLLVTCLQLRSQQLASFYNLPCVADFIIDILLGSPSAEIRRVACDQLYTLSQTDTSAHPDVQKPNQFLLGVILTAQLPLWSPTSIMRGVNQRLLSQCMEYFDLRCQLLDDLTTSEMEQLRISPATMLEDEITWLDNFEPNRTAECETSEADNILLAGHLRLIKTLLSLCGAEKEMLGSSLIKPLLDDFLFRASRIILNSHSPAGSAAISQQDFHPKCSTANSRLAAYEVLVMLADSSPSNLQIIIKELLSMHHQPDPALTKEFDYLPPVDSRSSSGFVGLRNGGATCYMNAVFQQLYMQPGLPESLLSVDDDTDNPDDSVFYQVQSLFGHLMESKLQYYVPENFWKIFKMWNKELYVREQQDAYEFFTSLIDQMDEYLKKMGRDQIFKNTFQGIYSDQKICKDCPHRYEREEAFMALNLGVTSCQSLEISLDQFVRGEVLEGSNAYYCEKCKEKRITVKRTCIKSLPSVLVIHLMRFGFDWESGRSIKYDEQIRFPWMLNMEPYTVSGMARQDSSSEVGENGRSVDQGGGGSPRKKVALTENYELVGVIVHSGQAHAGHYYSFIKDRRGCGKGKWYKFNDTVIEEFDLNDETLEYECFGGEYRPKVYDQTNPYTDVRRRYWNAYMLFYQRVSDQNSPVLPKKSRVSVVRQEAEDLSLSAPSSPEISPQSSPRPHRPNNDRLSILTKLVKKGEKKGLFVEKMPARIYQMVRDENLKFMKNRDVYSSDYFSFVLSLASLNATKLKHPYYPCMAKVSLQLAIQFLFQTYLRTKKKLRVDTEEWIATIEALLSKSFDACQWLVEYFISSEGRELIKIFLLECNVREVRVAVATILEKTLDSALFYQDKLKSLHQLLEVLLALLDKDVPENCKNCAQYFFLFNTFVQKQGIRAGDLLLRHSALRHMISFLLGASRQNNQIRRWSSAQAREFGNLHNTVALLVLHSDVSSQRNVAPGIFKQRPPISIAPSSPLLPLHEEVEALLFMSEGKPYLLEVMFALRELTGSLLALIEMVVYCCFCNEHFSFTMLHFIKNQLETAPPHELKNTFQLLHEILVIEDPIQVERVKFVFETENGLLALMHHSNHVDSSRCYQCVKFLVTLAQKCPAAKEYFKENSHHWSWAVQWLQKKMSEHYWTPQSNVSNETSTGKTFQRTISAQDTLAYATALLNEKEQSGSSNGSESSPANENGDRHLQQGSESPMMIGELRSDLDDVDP
Outline: as §1

USP25 = molecular target: T3, USP25 (UniProt Q9UHP3)
T3 sequence (whole entry): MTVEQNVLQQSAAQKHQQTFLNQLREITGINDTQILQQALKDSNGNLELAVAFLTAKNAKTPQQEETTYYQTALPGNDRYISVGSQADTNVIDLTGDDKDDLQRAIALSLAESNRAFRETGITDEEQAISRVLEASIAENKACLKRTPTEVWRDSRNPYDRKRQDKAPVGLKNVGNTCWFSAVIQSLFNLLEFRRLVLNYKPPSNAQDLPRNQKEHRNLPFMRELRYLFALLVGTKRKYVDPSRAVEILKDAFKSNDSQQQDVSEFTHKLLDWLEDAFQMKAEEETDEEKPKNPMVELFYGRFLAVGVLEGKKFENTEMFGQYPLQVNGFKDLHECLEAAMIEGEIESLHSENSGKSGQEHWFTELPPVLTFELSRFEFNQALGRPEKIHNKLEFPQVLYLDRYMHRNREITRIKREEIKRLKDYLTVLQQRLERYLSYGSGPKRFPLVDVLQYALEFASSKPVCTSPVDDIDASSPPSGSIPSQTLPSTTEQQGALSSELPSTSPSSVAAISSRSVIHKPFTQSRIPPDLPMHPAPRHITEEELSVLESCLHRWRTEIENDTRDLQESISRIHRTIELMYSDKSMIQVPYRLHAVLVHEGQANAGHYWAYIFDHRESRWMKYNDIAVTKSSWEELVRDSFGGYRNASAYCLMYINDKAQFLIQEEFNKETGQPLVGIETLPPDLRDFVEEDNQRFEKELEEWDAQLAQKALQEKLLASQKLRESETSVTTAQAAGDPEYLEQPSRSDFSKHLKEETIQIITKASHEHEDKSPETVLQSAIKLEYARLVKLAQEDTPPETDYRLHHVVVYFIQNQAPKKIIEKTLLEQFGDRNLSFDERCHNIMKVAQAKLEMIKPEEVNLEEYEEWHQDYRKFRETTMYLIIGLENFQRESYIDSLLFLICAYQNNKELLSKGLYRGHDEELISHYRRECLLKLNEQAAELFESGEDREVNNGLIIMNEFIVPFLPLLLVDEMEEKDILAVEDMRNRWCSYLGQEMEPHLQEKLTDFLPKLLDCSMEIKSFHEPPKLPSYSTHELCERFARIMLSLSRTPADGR
Outline: as §1

USP28 = molecular target: T4, USP28 (UniProt Q96RU2)
T4 sequence (whole entry): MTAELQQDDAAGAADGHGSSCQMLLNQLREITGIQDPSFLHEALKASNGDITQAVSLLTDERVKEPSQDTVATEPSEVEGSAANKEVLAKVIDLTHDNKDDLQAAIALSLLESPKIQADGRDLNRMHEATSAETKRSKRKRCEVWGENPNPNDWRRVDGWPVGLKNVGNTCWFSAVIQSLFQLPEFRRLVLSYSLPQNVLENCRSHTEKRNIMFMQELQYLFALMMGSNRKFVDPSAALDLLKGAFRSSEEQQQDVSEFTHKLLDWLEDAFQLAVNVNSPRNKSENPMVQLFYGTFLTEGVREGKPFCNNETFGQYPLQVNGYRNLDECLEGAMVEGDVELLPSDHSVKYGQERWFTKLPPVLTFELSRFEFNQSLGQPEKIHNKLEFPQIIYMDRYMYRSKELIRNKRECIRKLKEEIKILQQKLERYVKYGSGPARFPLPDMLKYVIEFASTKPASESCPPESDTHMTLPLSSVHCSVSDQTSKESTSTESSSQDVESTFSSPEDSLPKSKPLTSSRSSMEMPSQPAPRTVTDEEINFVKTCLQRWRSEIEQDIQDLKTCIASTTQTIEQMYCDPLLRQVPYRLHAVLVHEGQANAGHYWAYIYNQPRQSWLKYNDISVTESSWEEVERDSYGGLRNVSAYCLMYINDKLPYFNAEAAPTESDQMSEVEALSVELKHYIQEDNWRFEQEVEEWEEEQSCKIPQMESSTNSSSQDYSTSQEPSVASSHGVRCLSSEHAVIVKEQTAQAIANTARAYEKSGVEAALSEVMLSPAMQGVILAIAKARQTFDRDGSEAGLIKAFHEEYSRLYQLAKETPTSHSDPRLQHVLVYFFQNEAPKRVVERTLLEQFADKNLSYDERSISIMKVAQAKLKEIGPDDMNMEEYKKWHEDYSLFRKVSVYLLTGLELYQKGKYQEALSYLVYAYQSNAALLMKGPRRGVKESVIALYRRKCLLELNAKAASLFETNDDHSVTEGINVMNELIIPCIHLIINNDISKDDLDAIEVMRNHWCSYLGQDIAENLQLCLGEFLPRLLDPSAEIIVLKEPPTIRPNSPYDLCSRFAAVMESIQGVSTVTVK
Outline: as §1

Measured: log2 ratio of Biotin-Ahx-Ub-VS probe labelling

Cc1noc(N2CCN(C(=O)CCl)CC2)n1.Cl
inactive: USP19 -0.238 | USP22 0.0656 | USP24 -0.00876 | USP25 -0.13 | USP28 -0.444
